Screening data: PubChem, National Center for Advancing Translational Sciences (NCATS)
Giardia killer: Giardia lamblia killing; activity change, % at 7.66 µM, hits read low; Giardia lamblia trophozoite viability; hit rate 0.15% among 340,000; in the data active = activity change below about -80%; inconclusive = between about -30% and that limit;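 note: parasites exposed to compound for two days anaerobically before the ATP read; % is set by controls: 0 for no effect and ±100 for the full control effect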
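Anaerobic 48 hrs incubation at 37 deg C of 100 trophozoites/well with test compounds; ATPLite 1-Step luminescence, 15-30 min RT, reports cellular ATP as viability.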
uPA generation: inhibitors of cell surface uPA generation | cell surface uPA generation assay, qHTS | Potency, µM (doses to about 38.3 µM), inactives show top-dose activity change, negative = inhibition, actives largely listed as inhibitors | hit rate 0.31% among 330,000 | AID 540303; active = well fitted inhibition curve with a large enough effect; inconclusive = small, poorly fitted or top-dose-only effect; inactive = no such curve, though single readings can be large or run the other way; tested in mouse RAW 264.7 cells; note: potency is the fitted concentration of half-maximal effect; % is set by controls: 0 for no effect and ±100 for the full control effect; nearly all actives have a fitted effect of over 55% in size
MCF10A rerep: inducers of DNA re-replication in MCF 10A breast cells. MCF 10A DNA re-replication, Hoechst nuclear intensity, 48 h. Potency, µM (highest dose often 46.1 µM), for inactives: at the top dose activity, positive = re-replication, usual class: activators. hit rate 2.9% among 350,000. AID 624296; note: potency is the fitted concentration of half-maximal effect; % of control where 0% means no effect; nearly all actives have a fitted effect of over 50% in size
SW480 rerep: inducers of DNA re-replication in SW480 colon cancer cells; hit rate 1.8% among 340,000; SW480 DNA re-replication, Hoechst DNA content imaging, 48 h; Potency, µM (titrated, usually from 46.1 µM), without a hit: top-dose re-replication activation, hits mostly activators; note: potency is the fitted concentration of half-maximal effect; % of control where 0% means no effect; nearly all actives have a fitted effect of over 55% in size
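SW480 cells exposed to compounds for 48 hr at 37 C, 5% CO2, then Hoechst-stained 40 min. Nuclear DNA content imaged by fluorescence scanning (405 nm excitation, 500-530 nm emission); re-replication scored as increased high-intensity nuclei.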
* = called active by the depositor; ? = inconclusive; nt = no result shown; [ ] = dose if it differs, or a comment. Hits are enriched below; roughly 4.3% of the tested compounds scored in any of these assays. Unless noted, calls come from the whole dose curve; as a rule, active = well fitted activation curve with a large enough effect; inconclusive = small, poorly fitted or top-dose-only effect; inactive = no such curve, though single readings can be large or run the other way.

SMILES | Giardia killer | uPA generation | MCF10A rerep | SW480 rerep
CCCCC(O)(c1ccc(F)cc1)C(CN1CCOCC1)c1ccc(Cl)cc1 (stereo unspecified) | 5 | -10% | 7.3µM* | ?
CCCCCCc1cc2cc(/C(N)=N/NC(=O)c3ccncc3)c(=O)oc2cc1O | -19 | 6% | 1.3µM* | 1.6µM*
COc1ccc(OCC(=O)Nc2ccccc2N2CCN(C)CC2)cc1 | -26 | 1% | 0% | -5%
CCCCNC(=O)c1cccc(S(=O)(=O)N2CC3(C)CC2CC(C)(C)C3)c1 (stereo unspecified) | 9 | 2.2µM* | -4% | -10%
Cc1nc2sc(C(c3ccco3)N3CCN(c4ccc(F)cc4)CC3)c(O)n2n1 (stereo unspecified) | 2 | -3% | 1% | 5%
CCOc1ccccc1C=NNC(=O)C(=O)NN=Cc1ccccc1OCC | -3 | 6% | -6% | -13%
Cc1cc(NS(=O)(=O)c2ccc(NC(=O)c3ccc([N+](=O)[O-])s3)cc2)nc(C)n1 | -4 | -2% | 18µM* | ?
CNC(=O)/C(C#N)=C/c1c(N2CCN(c3ccc(OC)cc3)CC2)nc2c(C)cccn2c1=O | 23 | -6% | 21µM* | -1%
CCSC1(SCC)N=C(N)C2(C#N)C(c3ccccc3)NC3=C(CCC3)C12C#N (stereo unspecified) | 27 | -6% | -5% | -1%
O=[N+]([O-])c1ccc(OCC2CC(c3ccccc3)=NO2)cc1 (stereo unspecified) | -2 | 0% | ? | 16µM*
COc1ccccc1NS(=O)(=O)c1ccc(NN=C2CCCCC2)c([N+](=O)[O-])c1 | 17 | -5% | 5% | 12%
O=C(c1ccc(Br)cc1)C(CN1CCOCC1)c1ccccc1 (stereo unspecified) | 9 | -15% | 18µM* | ?
CC(=NNC(=O)c1ccncc1)c1ccc2ccccc2c1O | -12 | -16% | 18µM* | 2.3µM*
CS(=O)(=O)N(CC(=O)NCc1ccc(Cl)cc1)C1CCCCC1 | -2 | 8% | -15% | 1%
COc1ccccc1NC(=O)C(=O)N1N=C(C(C)C)CC1(O)C(F)(F)F (stereo unspecified) | -5 | 2% | 8.2µM* | 2%
Cc1ccc(S(=O)(=O)N2CCOCC2)cc1C(=O)N1CCN(c2ncccn2)CC1 | 12 | 2% | 7% | 8%
CCOc1cc(C(=O)OCC(=O)Nc2ccc(F)cc2Cl)ccc1OCC(=O)N1CCOCC1 | 5 | 0% | 0% | 3%
CN1CCN(Cc2cc(COCc3ccccc3)c3cccnc3c2O)CC1 | -12 | -12% | ? | 6.3µM*
COc1ccc(N2CCN(C(=O)c3ccc(Cn4c(=S)[nH]c5ccc(N6CCOCC6)cc5c4=O)cc3)CC2)cc1 | -6 | 1% | ? | -7%
CCOC(=O)CN1C(=O)S/C(=C\c2ccc(-c3ccc(C(=O)O)c(Cl)c3)o2)C1=O | 20 | 4% | 23µM* | 0.65µM*
CC(=O)c1cccc(NC(=O)c2cc(=O)c3ccccc3o2)c1 | -13 | -5% | -1% | -13%
O=C1N=C2SCCN2/C1=C\c1ccc(Cl)cc1 | -4 | -8% | 18µM* | 2%
COc1ccc(Cl)cc1NC(=O)c1cccc([N+](=O)[O-])c1O | 7 | -8% | ? | -3%
Cc1cc(C)c(OCCOCCN2CCN(C)CC2)c(Cl)c1 | 9 | -1% | 5.8µM* | -34%
CNc1ccc(Br)cc(C(=O)/C=C/c2ccc(Cl)cc2Cl)c1=O | 1 | 0% | 4.6µM* | ?
SMILES | Giardia killer | uPA generation | MCF10A rerep | SW480 rerep
COc1ccc(CCNC(=O)CCCCCN2C(=O)[C@@H]3Cc4ccccc4CN3C2=O)cc1OC | -2 | 1% | 1% | -9%
O=C(NCc1cccc(Cl)c1)c1ccc(N2CC3CC(C2)c2cccc(=O)n2C3)c(NC(=O)c2cccnc2)c1 (stereo unspecified) | -6 | 2% | -2% | 0%
Cc1cccc(Cc2cnc(NC(=O)c3ccc(C)o3)s2)c1 | 4 | -2% | 2.6µM* | 6%
Cc1ccc2nc(-c3sc4nc(C)ccc4c3N)[nH]c2c1 | 7 | -13% | 16µM* | ?
CCOc1ccc(S(=O)(=O)O)c2cccnc12 | nt | nt | 8% | -4%
Cc1cc[n+](CC(=O)c2ccc(NC(=O)c3ccccc3)cc2)cc1 | 7 | -11% | 1.3µM* | -31%
COc1cc(/C=N/NC(=O)c2cccc(N3CCCC3=O)c2)ccc1O | -3 | -1% | 5% | ?
O=C(Nc1ccc2nc(-c3cccs3)c(-c3cccs3)nc2c1)N1CCOCC1 | -11 | nt | 18µM* | 23µM*
